The structures appear in SMILES notation. Where a name gives a salt, the structure may show the parent alone. Screen size: about 5,800 compounds; about 620 (11%) showed activity. This excerpt belongs to a sample that is enriched for actives. A number with no mark means an inactive call.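 How the source made its calls: active = score above a cut-off or among the top three wells of a plate; in these data no inactive exceeds 0.85.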 Bounds are passed on as bounds.

This assay relates to primary human hepatic stellate cells (donor 1). Put plainly: scaled lipid accumulation score (0 = DMSO-like, 1 = nortriptyline-like); higher = stronger HSC inactivation (lipid re-accumulation), active = hit call of the paper. To be noted: 48 h.
Where [1] appears, read: library stock concentration: 1 mM.
The mark [2] stands for this setting: library stock concentration: 10 mM.
Setting [3] is: library stock concentration: 3.33 mM.

As for `C=C1[C@H]2C[C@@]3([C@@H]1O)[C@@H](C[C@@H]2O)[C@]12[C@@H]4C[C@H]3[C@H]1N(CC)C[C@]4(C)CC[C@@H]2O` [Napelline], the “scaled lipid accumulation score” value was no more than 0.

With `NCCC(O)C(=O)NC1CC(N)C(OC2OC(CN)C(O)[C@H](O)[C@@H]2N)[C@H](OC2O[C@H](CO)[C@@H](O)[C@@H]2O)[C@@H]1O` (stereo not given in full) [Butirosin disulfate salt], the “scaled lipid accumulation score” value is 0.015. In the case of `COc1ccc(/C=C\c2cc(OC)cc(OC)c2)cc1` [cis-trismethoxy Resveratrol], the “scaled lipid accumulation score” value under setting [1] is 0.097.

For the compound `N[C@]1(C(=O)O)CC[C@H](C(=O)O)C1`, the “scaled lipid accumulation score” value under setting [2] is 0.035. For the compound `C[C@@H]1O[C@@H](O[C@H]2C[C@@H](O)[C@]3(CO)[C@H]4[C@H](O)C[C@]5(C)[C@@H](C6=CC(=O)OC6)CC[C@]5(O)[C@@H]4CC[C@]3(O)C2)[C@H](O)[C@H](O)[C@H]1O.O.O.O.O.O.O.O.O` [Strophantine octahydrate], the “scaled lipid accumulation score” value is 1.02 (active). As for `C[C@H]1O[C@@H](O[C@@H]2C[C@H](O)[C@]3(CO)[C@H]4[C@H](O)C[C@]5(C)[C@H](C6=CC(=O)OC6)CC[C@]5(O)[C@@H]4CC[C@]3(O)C2)[C@@H](O)[C@H](O)[C@H]1O.O.O.O.O.O.O.O.O` [Ouabain], the “scaled lipid accumulation score” value under setting [3] was 1.05 (active) and the “scaled lipid accumulation score” value under setting [2] is 1.06 (active).

As to `CCCCC/C=C\C/C=C\C/C=C\C/C=C\CCCC(=O)Nc1ccc2c(C)cc(=O)oc2c1` [AMC Arachidonoyl Amide], the “scaled lipid accumulation score” value under setting [1] was 0.06.

Consider `C/C=C1\C[C@@H](C)[C@](O)(CO)C(=O)OCC2=CCN3CC[C@@H](OC1=O)[C@@H]23` [Retrorsine], for which the “scaled lipid accumulation score” value is no more than 0. Consider `COc1c(C[C@@H](C)OC(=O)Oc2ccc(O)cc2)c2c3c(C[C@@H](C)OC(=O)c4ccccc4)c(OC)c(=O)c4c(O)cc(OC)c(c5c(OC)cc(O)c(c1=O)c52)c43` [Calphostin C], for which the “scaled lipid accumulation score” value (library stock concentration: 600 uM) was 0.094. In the case of `C=C[C@]12CN(C)[C@@H]3[C@H]4CO[C@H](C[C@H]41)[C@]1(C(=O)Nc4ccccc41)[C@@H]32` [Gelsemine], the “scaled lipid accumulation score” value is no more than 0. Regarding `C=CCc1ccccc1OCC(O)CNC1(C)CCC(C(C)(C)NC(=O)CBr)CC1` (stereo not given) [Bromoacetyl alprenolol menthane], the “scaled lipid accumulation score” value under setting [2] is no more than 0. Consider `CO[C@@H]1C[C@@H](C[C@H]2CC[C@H](C)[C@H]([C@@H](C)C(=O)O)O2)O[C@]2(O[C@](C)([C@H]3CC[C@@](C)([C@@H]4O[C@@H]([C@H]5O[C@@](O)(CO)[C@H](C)C[C@@H]5C)C[C@@H]4C)O3)C[C@H]2C)[C@@H]1C` [Nigericin], for which, under “library stock concentration: 6.9 mM”, the “scaled lipid accumulation score” value was 0.535. Regarding `CO[C@H]1CC[C@@H](O[C@H]2C[C@H]([C@]3(C)CC[C@]4(C[C@H](O)[C@@H](C)[C@@H]([C@@H](C)/C=C(\C)C(=O)[C@H](C)C[C@H](C)C(=O)O)O4)O3)O[C@]3(O[C@@H]([C@H]4O[C@@](O)(CO)[C@H](C)C[C@@H]4C)C[C@@H]3C)[C@@H]2C)O[C@@H]1C` [Nanchangmycin], the “scaled lipid accumulation score” value under setting [3] is 1.27 (active) and the “scaled lipid accumulation score” value under setting [2] was 0.663. As to `NC(Cc1cc(O)c(O)cc1O)C(=O)O` (racemic) [6-Hydroxy-DL-DOPA], the “scaled lipid accumulation score” value under setting [2] was no more than -0.07. On to `C[C@H]1CC[C@]2(NC1)O[C@H]1C[C@H]3[C@@H]4CC[C@H]5C[C@@H](O[C@@H]6O[C@H](CO)[C@H](O[C@@H]7O[C@H](CO)[C@@H](O)[C@H](O[C@@H]8OC[C@@H](O)[C@H](O)[C@H]8O)[C@H]7O[C@@H]7O[C@H](CO)[C@@H](O)[C@H](O)[C@H]7O)[C@H](O)[C@H]6O)CC[C@]5(C)[C@H]4CC[C@]3(C)[C@H]1[C@@H]2C` [Tomatine], for which the “scaled lipid accumulation score” value is 0.319.

On to `CC(=O)O[C@H]1C[C@H](O[C@H]2[C@@H](O)C[C@H](O[C@H]3[C@@H](O)C[C@H](O[C@H]4CC[C@@]5(C)[C@H](CC[C@@H]6[C@@H]5C[C@@H](O)[C@]5(C)[C@@H](C7=CC(=O)OC7)CC[C@]65O)C4)O[C@@H]3C)O[C@@H]2C)O[C@H](C)[C@H]1O[C@@H]1O[C@H](CO)[C@@H](O)[C@H](O)[C@H]1O` [Lanatoside C], for which the “scaled lipid accumulation score” value was 1.08 (active).

As for `CC(=O)[C@H]1CC[C@H]2[C@@H]3CC[C@H]4C[C@H](O)CC[C@]4(C)[C@H]3CC[C@]12C` [5alpha-Pregnan-3alpha-ol-20-one], the “scaled lipid accumulation score” value under setting [2] was no more than 0. In the case of `C[C@]12CC[C@H](O)C[C@@H]1CC[C@@H]1[C@@H]2CC[C@]2(C)C(=O)CC[C@@H]12` [Epiandrosterone], the “scaled lipid accumulation score” value was 0.082. In addition, the “scaled lipid accumulation score” value under setting [3] was no more than 0. In addition, the “scaled lipid accumulation score” value under setting [2] is no more than 0. With `C[C@]12CC[C@@H](O)C[C@@H]1CC[C@@H]1[C@@H]2CC[C@]2(C)C(=O)CC[C@@H]12` [Androsterone], the “scaled lipid accumulation score” value is 0.083. On to `CC(=O)O[C@H]1C[C@H](O[C@H]2[C@@H](O)C[C@H](O[C@H]3[C@@H](O)C[C@H](O[C@H]4CC[C@@]5(C)[C@H](CC[C@@H]6[C@@H]5C[C@@H](O)[C@]5(C)[C@@H](C7=CC(=O)OC7)CC[C@]65O)C4)O[C@@H]3C)O[C@@H]2C)O[C@H](C)[C@H]1O[C@@H]1O[C@H](CO)[C@@H](O)[C@H](O)[C@H]1O` [Lanatoside c], for which the “scaled lipid accumulation score” value reads like this: (library stock concentration: 2 mM) 0.894 (active); under setting [2], 0.892 (active). Turning to `C[C@]12CC[C@@H](O)C[C@H]1CC[C@@H]1[C@@H]2CC[C@]2(C)C(=O)CC[C@@H]12` [3-alpha-Hydroxy-5-beta-androstan-17-one], the “scaled lipid accumulation score” value was no more than 0. As for `CO[C@H]1[C@H](O)[C@@H](O[C@H]2CC[C@]3(C=O)C4CC[C@]5(C)[C@@H](C6=CC(=O)OC6)CC[C@]5(O)C4CC[C@@H]3C2)O[C@@H](C)[C@@H]1O` (stereo not given in full) [Peruvoside], the “scaled lipid accumulation score” value under setting [2] was 0.873 (active). For `C[C@]12CC[C@H](O)C[C@H]1CC[C@@H]1[C@@H]2C[C@@H](O)[C@]2(C)[C@@H](C3=CC(=O)OC3)CC[C@]12O` [Digoxigenin], the “scaled lipid accumulation score” value is 0.991 (active). In the case of `C[C@@H]1O[C@@H](O[C@H]2CC[C@]3(C=O)[C@H]4CC[C@]5(C)[C@@H](C6=CC(=O)OC6)CC[C@]5(O)[C@@H]4CC[C@]3(O)C2)[C@H](O)[C@H](O)[C@H]1O` [Convallatoxin], under setting [2], the “scaled lipid accumulation score” value is 0.656.

With `C[C@]12CC[C@H](O)C[C@H]1CC[C@@H]1[C@@H]2CC[C@]2(C)[C@@H](C3=CC(=O)OC3)CC[C@]12O` [Digitoxigenin], the “scaled lipid accumulation score” value was 0.936 (active).

(Values after the supplement of paper PMC9135407.)
